# Source: PubChem BioAssay (NCI)
# The panel holds about 79,000 compounds, 15% with a hit somewhere; the sample as a whole holds those more often. A number with no mark means an inactive call. Activity calls are given as the source filed them. Cut-off read from the data, not from the text of the source: active = growth inhibition above about 70%; inactive = the rest.
# Legend:
# [1] = NCI Yeast Anticancer Drug Screen. Data for the rad52 strain (AID 147);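 note: 0% = growth of vehicle-treated control cultures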; conditions: S. cerevisiae rad52 mutant growth inhibition, hits give high values
# How it was run: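 Yeast strain carrying a DNA damage repair alteration was exposed to test compounds. Growth inhibition was measured relative to vehicle-treated controls.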
# [2] = NCI Yeast Anticancer Drug Screen. Data for the wt1 strain (AID 149);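 note: 0% = growth of vehicle-treated wt1 cultures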; conditions: S. cerevisiae wt1 strain (SPY 50644) growth inhibition, hits give high values
# How it was run: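 wt1 strain grown with compound or vehicle; inhibition taken from the growth difference.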
# [3] = NCI Yeast Anticancer Drug Screen. Data for the mgt1 strain (AID 153); conditions: S. cerevisiae mgt1 mutant growth inhibition, hits give high values
# How it was run: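 Yeast mgt1 strain (DNA repair/cell-cycle alteration panel) exposed to compounds; growth inhibition measured relative to vehicle-treated controls.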
# [4] = NCI Yeast Anticancer Drug Screen. Data for the rad50 strain (AID 155);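 note: 0% = growth of vehicle-only cultures of the same strain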; conditions: S. cerevisiae rad50 strain growth inhibition, hits give high values
# How it was run: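 DNA repair mutant yeast, compound exposure, growth read-out; inhibition is taken relative to vehicle.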
# [5] = NCI Yeast Anticancer Drug Screen. Data for the mec2-1 strain (AID 157); conditions: S. cerevisiae mec2-1 strain, hits give high values
# How it was run: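 mec2-1 yeast strain, carrying an alteration in DNA damage repair or cell cycle control, was exposed to compounds; growth inhibition was measured relative to vehicle-treated controls.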
# [6] = NCI Yeast Anticancer Drug Screen. Data for the rad14 strain (AID 159);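 note: 0% = growth of vehicle-treated control cultures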; conditions: S. cerevisiae rad14 strain growth inhibition, hits give high values
# How it was run: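 DNA repair-defective yeast, compound-exposed; % growth inhibition derived by comparison with vehicle-treated controls.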
# [7] = NCI Yeast Anticancer Drug Screen. Data for the sgs1 mgt1 strain (AID 161);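 note: 0% = growth of cultures given vehicle only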; conditions: S. cerevisiae sgs1 mgt1 strain, hits give high values
# How it was run: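 This yeast growth screen uses a strain with defined DNA-repair lesions; compound-treated growth is compared with vehicle-treated growth.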
# [8] = NCI Yeast Anticancer Drug Screen. Data for the CLN2oe strain (AID 163);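 note: 0% = growth of vehicle-only control cultures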; conditions: S. cerevisiae CLN2oe strain, hits give high values
# How it was run: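 Yeast cells carrying a defined cell-cycle control alteration were exposed to test compounds. Growth inhibition was scored against vehicle-treated control cultures.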
# [9] = NCI Yeast Anticancer Drug Screen. Data for the cln2 rad14 strain (AID 165);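 note: 0% = growth equal to vehicle treated cultures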; conditions: S. cerevisiae cln2 rad14 strain, hits give high values
# How it was run: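 Yeast carrying cln2 and rad14 alterations (cell cycle control and DNA damage repair) were exposed to compounds. Growth inhibition was measured against vehicle-treated controls.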
# [10] = NCI Yeast Anticancer Drug Screen. Data for the wt2 strain (AID 169);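 note: 0% = growth of vehicle-treated yeast cultures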; conditions: S. cerevisiae wt2 strain growth inhibition, hits give high values
# How it was run: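 Yeast cells were exposed to test compounds, and growth inhibition was measured relative to vehicle-treated controls.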
# [11] = NCI Yeast Anticancer Drug Screen. Data for the mlh1 strain (AID 171);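 note: 0% = growth of vehicle-treated control cultures of the same strain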; conditions: S. cerevisiae mlh1 strain growth inhibition, hits give high values
# How it was run: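 Yeast carrying a defined genetic alteration in DNA damage repair or cell cycle control were exposed to test compounds. Growth inhibition was measured relative to vehicle-treated controls.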
# [12] = NCI Yeast Anticancer Drug Screen. Data for the sgs1 strain (AID 173);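 note: 0% = growth of vehicle-only control cultures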; conditions: S. cerevisiae sgs1 mutant, hits give high values
# How it was run: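 Yeast mutant strains carrying defined defects in DNA damage repair or cell cycle control were exposed to test compounds. Growth inhibition was scored against vehicle-treated controls.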
# [13] = NCI Yeast Anticancer Drug Screen. Data for the mlh1 rad18 strain (AID 175); conditions: S. cerevisiae mlh1 rad18 strain growth inhibition, hits give high values
# How it was run: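 Growth inhibition of the yeast strain was measured after compound exposure and expressed relative to vehicle-treated controls. The strain carries defined defects in DNA damage repair.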
# [14] = NCI Yeast Anticancer Drug Screen. Data for the rad18 strain (AID 177); conditions: S. cerevisiae rad18 mutant growth inhibition, hits give high values
# How it was run: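 Yeast carrying a defined DNA damage repair alteration were exposed to compounds. Growth inhibition was expressed relative to vehicle-treated controls.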
# [15] = at 5.0 µM (retest, dose inferred, filed as 0.5)
# [16] = at 50.0 µM (retest, dose inferred, filed as 5.0)
compound,measurement,setting,value
CN(C)CCCn1c2c3ccccc3ccc2c2oc(=O)c3ccccc3c21,growth inhibition,[1]; at 1.2 µM,3%
same,growth inhibition,[1]; at 3.7 µM,33%
same,growth inhibition,[1]; at 11.0 µM,86% (active)
same,growth inhibition,[1]; at 33.0 µM,97% (active)
same,growth inhibition,[1]; at 100.0 µM,98% (active)
same,growth inhibition,[2]; at 1.2 µM,-10%
same,growth inhibition,[2]; at 3.7 µM,-7%
same,growth inhibition,[2]; at 11.0 µM,26%
same,growth inhibition,[2]; at 33.0 µM,84% (active)
same,growth inhibition,[2]; at 100.0 µM,97% (active)
same,growth inhibition,[3]; at 1.2 µM,13%
same,growth inhibition,[3]; at 3.7 µM,33%
same,growth inhibition,[3]; at 11.0 µM,53%
same,growth inhibition,[3]; at 33.0 µM,92% (active)
same,growth inhibition,[3]; at 100.0 µM,98% (active)
same,growth inhibition,[4]; at 1.2 µM,0%
same,growth inhibition,[4]; at 3.7 µM,45%
same,growth inhibition,[4]; [15],22%
same,growth inhibition,[4]; at 11.0 µM,91% (active)
same,growth inhibition,[4]; at 33.0 µM,97% (active)
same,growth inhibition,[4]; [16],98% (active)
same,growth inhibition,[4]; at 50.0 µM,99% (active)
same,growth inhibition,[4]; at 100.0 µM,98% (active)
same,growth inhibition,[5]; at 1.2 µM,0%
same,growth inhibition,[5]; at 3.7 µM,28%
same,growth inhibition,[5]; [15],21%
same,growth inhibition,[5]; at 11.0 µM,48%
same,growth inhibition,[5]; at 33.0 µM,88% (active)
same,growth inhibition,[5]; [16],98% (active)
same,growth inhibition,[5]; at 50.0 µM,98.8% (active)
same,growth inhibition,[5]; at 100.0 µM,96% (active)
same,growth inhibition,[6]; at 1.2 µM,-6%
same,growth inhibition,[6]; at 3.7 µM,10%
same,growth inhibition,[6]; at 11.0 µM,30%
same,growth inhibition,[6]; at 33.0 µM,83% (active)
same,growth inhibition,[6]; at 100.0 µM,98% (active)
same,growth inhibition,[7]; [15],-9%
same,growth inhibition,[7]; [16],75% (active)
same,growth inhibition,[7]; at 50.0 µM,98.7% (active)
same,growth inhibition,[8]; at 1.2 µM,3%
same,growth inhibition,[8]; at 3.7 µM,14%
same,growth inhibition,[8]; at 11.0 µM,44%
same,growth inhibition,[8]; at 33.0 µM,86% (active)
same,growth inhibition,[8]; at 100.0 µM,97% (active)
same,growth inhibition,[9]; [15],-17%
same,growth inhibition,[9]; [16],97% (active)
same,growth inhibition,[9]; at 50.0 µM,98.4% (active)
same,growth inhibition,[10]; at 1.2 µM,-22%
same,growth inhibition,[10]; at 3.7 µM,-9%
same,growth inhibition,[10]; at 11.0 µM,50%
same,growth inhibition,[10]; at 33.0 µM,93% (active)
same,growth inhibition,[10]; at 100.0 µM,97% (active)
same,growth inhibition,[11]; at 1.2 µM,22%
same,growth inhibition,[11]; at 3.7 µM,30%
same,growth inhibition,[11]; at 11.0 µM,53%
same,growth inhibition,[11]; at 33.0 µM,90% (active)
same,growth inhibition,[11]; at 100.0 µM,98% (active)
same,growth inhibition,[12]; at 1.2 µM,0%
same,growth inhibition,[12]; at 3.7 µM,-2%
same,growth inhibition,[12]; at 11.0 µM,34%
same,growth inhibition,[12]; at 33.0 µM,85% (active)
same,growth inhibition,[12]; at 100.0 µM,96% (active)
same,growth inhibition,[13]; [15],-1%
same,growth inhibition,[13]; [16],98% (active)
same,growth inhibition,[13]; at 50.0 µM,99.2% (active)
same,growth inhibition,[14]; at 1.2 µM,-10%
same,growth inhibition,[14]; at 3.7 µM,-2%
same,growth inhibition,[14]; at 11.0 µM,47%
same,growth inhibition,[14]; at 33.0 µM,93% (active)
same,growth inhibition,[14]; at 100.0 µM,98% (active)
